# From the supplement of paper PMC10127200
# Where a name gives a salt, the structure may show the parent alone.
# Assays:
# Experiment in all cases: Euclidean distance of Cell Painting phenotypic profile (signed KS, 77 features) to DMSO centroid (dimensionless distance); 5 or 10 uM (library dependent); higher = stronger phenotypic change vs DMSO (phenoactivity)
# Details in all cases: 48 h
# 786-O = test system: 786-O
# Outline: (§1)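 Library compounds were applied at 10 or 5 uM, depending on the library, with 0.1% DMSO final, for 48 h to five cancer lines and a healthy fibroblast line. After staining, cells were imaged confocally at 20X across 9 fields per well, and Harmony extracted 77 features, each scored as a signed Kolmogorov-Smirnov statistic against vehicle wells on the same plate. Phenoactivity is the Euclidean distance between each profile and the median vehicle profile, with profiles first plate-position corrected, correlation-weighted and averaged over replicates at the top dose.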
# A549 = test system: A549
# Outline: as §1
# DU145 = test system: DU145
# Outline: as §1
# FB = test system: FB
# Outline: as §1
# HEPG2 = test system: HEPG2
# Outline: as §1
# OVCAR4 = test system: OVCAR4
# Outline: as §1
Compound,Euclidean distance (786-O),Euclidean distance (A549),Euclidean distance (DU145),Euclidean distance (FB),Euclidean distance (HEPG2),Euclidean distance (OVCAR4)
CC[C@H]1OC(=O)[C@H](C)[C@@H](O[C@H]2C[C@@](C)(OC)[C@@H](O)[C@H](C)O2)[C@H](C)[C@@H](O[C@@H]2O[C@H](C)C[C@H](N(C)C)[C@H]2O)[C@](C)(O)C[C@@H](C)[C@@H]2N[C@@H](COCCOC)O[C@H]([C@H]2C)[C@]1(C)O [Dirithromycin],0.963,1.37,0.758,1.06,1.27,1.41
C[C@@H](O[C@H]1OCCN(Cc2n[nH]c(=O)[nH]2)[C@H]1c1ccc(F)cc1)c1cc(C(F)(F)F)cc(C(F)(F)F)c1 [Aprepitant],1.15,1.83,0.905,1.05,1.43,1.3
OCCOCCN1CCN(C(c2ccccc2)c2ccc(Cl)cc2)CC1 (stereo not given) [Hydroxyzine 2HCl],1.32,0.879,1.07,0.804,1.04,1.17
CC(=O)Oc1ccc(C(c2ccc(OC(C)=O)cc2)c2ccccn2)cc1 [Bisacodyl],1.2,1.2,0.531,3.08,0.712,1.41
COc1nc(N)nc2c1ncn2[C@@H]1O[C@H](CO)[C@@H](O)[C@@H]1O [Nelarabine],1.28,1.4,0.995,2.02,0.531,1.1
C[C@H](Cc1cc2c(c(C(N)=O)c1)N(CCCO)CC2)NCCOc1ccccc1OCC(F)(F)F [Silodosin],2.28,1.27,1.57,2.6,2.41,1.57
COc1ccc(-c2cc3c(C)nc(N)nc3n([C@H]3CC[C@H](OCCO)CC3)c2=O)cn1,4.94,3.33,2.31,4.31,2.12,3.03
Nc1nc(OCc2ccccc2)c2nc[nH]c2n1 [O6-Benzylguanine],1.02,0.825,0.926,1.41,0.548,0.833
Oc1c2ccccc2c2c3c(cccc13)N=N2,1.18,1.08,0.792,0.94,1.13,0.655
OC(CCN1CCCCC1)(c1ccccc1)C1CC2C=CC1C2 (stereo not given) [Biperiden HCl],0.618,0.662,0.98,1.08,1.01,0.843
O=C1CCc2cc(OCCCCc3nnnn3C3CCCCC3)ccc2N1 [Cilostazol],1.11,0.94,1.56,1.21,0.849,1.26
CC(C)(C#N)c1ccc(N2C(=O)OCc3cnc4ccc(-c5cnc6ccccc6c5)cc4c32)cc1,3.92,2.98,0.959,0.992,0.996,4.19
C[C@H](Nc1ncnc2[nH]cnc12)c1cc2ccc(F)cc2nc1-c1ccccn1,0.651,0.745,1.41,1.61,1.01,1.19
CC1=NN(c2ccccc2)C(=O)C1 [Edaravone],1.25,1.04,0.819,0.807,1.31,1.02
CNC(=O)c1ccccc1Sc1ccc2c(/C=C/c3ccccn3)n[nH]c2c1 [Axitinib],3.11,3.76,3.18,3.27,2.51,3.92
CCCCNc1ccc(C(=O)OCCN(C)C)cc1 [Tetracaine HCl],0.993,0.918,0.964,1.06,0.941,1.79
Cc1cc(C(C)(C)C)c(O)c(C)c1CC1=NCCN1 [Oxymetazoline HCl],1.3,0.82,0.75,1.1,1.88,0.83
COc1cc(NC(=O)c2ccc(-c3ccc(Cl)cc3)o2)cc(OC)c1,0.91,1.46,1.23,0.788,1.04,1.48
CCCCCCNC(=O)n1cc(F)c(=O)[nH]c1=O [Carmofur],2.44,2.89,1.27,2.91,2.49,2.82
O=C(O)CCn1c2c(c3ccccc31)C[C@H](NS(=O)(=O)c1ccc(F)cc1)CC2 [Ramatroban],0.593,0.487,0.969,0.538,1.42,0.778
CCOC(=O)c1ccc(C#Cc2ccc3c(c2)C(C)(C)CCS3)nc1 [Tazarotene],1.01,1.14,0.728,2.31,0.556,1.27
Cc1ccc(Nc2c(F)cccc2Cl)c(CC(=O)O)c1 [Lumiracoxib],1.54,0.989,0.9,1.33,0.549,1.36
C[C@H](CS)C(=O)N1CCC[C@H]1C(=O)O [Captopril],1.01,1.13,0.669,0.971,2.08,0.714
O=C(Nc1ccccc1)OCC(CN1CCCCC1)OC(=O)Nc1ccccc1 (stereo not given) [Diperodon HCl],1.03,1.43,1.31,1.59,0.984,1.64
CCCCc1nc(-c2ccc(OCCCN(CC)CC)cc2)cn1-c1ccc(Oc2ccc(Cl)cc2)cc1 [Azeliragon],6.58,4.65,0.73,3.3,1.05,1.71

Compound,Euclidean distance (786-O),Euclidean distance (A549),Euclidean distance (DU145),Euclidean distance (FB),Euclidean distance (HEPG2),Euclidean distance (OVCAR4)
C/C=C1\[C@H]2C=C(C)C[C@]1(N)c1ccc(=O)[nH]c1C2 [(-)-Huperzine A (HupA)],1.09,0.676,0.79,0.881,0.528,1.07
CC(CN1c2ccccc2Sc2ccccc21)N(C)C (stereo not given) [Promethazine HCl],0.72,0.962,1.47,1.72,0.856,1.1
Cc1cc(C)c(/C=C2\C(=O)Nc3ccccc32)[nH]1 [Semaxanib (SU5416)],2.05,1.16,1.09,1.08,0.527,0.885
CN1C(CCl)Nc2cc(Cl)c(S(N)(=O)=O)cc2S1(=O)=O (stereo not given) [Methyclothiazide],1.01,0.722,0.72,0.776,0.485,1.52
CC[C@@]1(O)C(=O)OCc2c1cc1n(c2=O)Cc2cc3cc(O)ccc3nc2-1 [Hydroxy Camptothecine],3.83,4.01,3.99,3.74,3.55,2.89
Cc1cccc(-c2nn3c(c2-c2ccnc4ccc(C(N)=O)cc24)CCC3)n1,1.39,1.06,0.926,1.47,1.04,1.18
Oc1ccc(OCc2ccccc2)cc1 [Monobenzone],2.36,2.32,2.56,1.45,0.99,2.11
Cc1cc(/C=C/C#N)cc(C)c1Nc1ccnc(Nc2ccc(C#N)cc2)n1 [Rilpivirine],1.85,2.11,1.55,1.69,0.573,0.925
CCC(Cc1c(I)cc(I)c(N)c1I)C(=O)O (stereo not given) [Iopanoic acid],0.512,0.937,0.812,1.22,0.765,0.713
CCc1c(O)cc(O)c(C(=O)c2ccc(OCCN3CCOCC3)c(OC)c2)c1CC(=O)N(CCOC)CCOC,2.14,3.28,2.34,3.63,2.39,3.18
CCOC(=O)c1ccc(N)cc1 [Benzocaine hydrochloride],0.675,0.334,0.563,0.896,0.264,0.998
CNC(=O)c1cccc(-c2ccc3c(N4CCOC[C@@H]4C)nc(N4CCOC[C@@H]4C)nc3n2)c1,4,3.14,2.52,4.98,4.09,4.15
O=c1cc(-c2ccccc2)oc2cc(O)c(O)c(O)c12 [Baicalein],1.38,1.65,1.25,2.7,0.918,1.08
C[C@]12C=CC(=O)C=C1CC[C@@H]1[C@@H]2[C@@H](O)C[C@@]2(C)[C@H]1CC[C@]2(O)C(=O)CO [Prednisolone],1.51,2.15,2.31,1.67,2.12,2.19
CCOc1cc([C@@H](CS(C)(=O)=O)N2C(=O)c3cccc(NC(C)=O)c3C2=O)ccc1OC,1.2,0.481,1.78,0.934,0.783,0.611
COc1cc2nc(N3CCCN(C)CC3)nc(NC3CCN(Cc4ccccc4)CC3)c2cc1OC,4.16,3.99,3.51,4.73,4.64,3.6
CCN(CC)CCOC(=O)C1(C2CCCCC2)CCCCC1 [Dicyclomine HCl],1.23,1.1,1.39,1.16,1.04,1.43
CC1(C)Cc2c(sc(NC(=O)c3ccn[nH]3)c2C(N)=O)C(C)(C)O1,0.808,0.814,1.54,1.43,0.816,1.06
CC1=C(/C=C/C(C)=C/C=C/C(C)=C/C(=O)Nc2ccc(O)cc2)C(C)(C)CCC1 [Fenretinide],2.9,2.87,1.92,2.58,1.91,2.4
COc1cc2c(cc1OC)[C@H]1C[C@@H](OC(=O)[C@@H](N)C(C)C)[C@H](CC(C)C)CN1CC2 [Valbenazine tosylate],0.826,0.503,1.01,0.778,0.752,1.05
CC(C)c1ccc(NC(=O)Cn2cnc3c2c(=O)n(C)c(=O)n3C)cc1,1.03,1.06,1.22,0.919,0.953,1.16
Cc1cccc(N(C)C(=S)Oc2ccc3ccccc3c2)c1 [Tolnaftate],1.29,0.815,1.01,0.908,1.96,1.36
C=C1/C(=C\C=C2/CCC[C@]3(C)[C@@H]([C@H](C)CCCC(C)C)CC[C@@H]23)C[C@@H](O)C[C@@H]1O [Alfacalcidol],2.68,1.49,6.28,1.73,0.811,1.5
CCc1c2c(nc3ccc(OC(=O)N4CCC(N5CCCCC5)CC4)cc13)-c1cc3c(c(=O)n1C2)COC(=O)[C@]3(O)CC [Irinotecan HCl Trihydrate],3.01,3.5,4.47,4.08,3.19,3.1
Cc1nc2c([nH]1)-c1ccccc1N(C(=O)c1ccc(NC(=O)c3ccccc3-c3ccccc3)cc1)CC2 [Conivaptan HCl],1.3,1.1,1.42,1.28,1.72,1.57
